The record followed here is PubChem BioAssay (NCI).

Assay [1] is described as follows: NCI Yeast Anticancer Drug Screen. Data for the rad50 strain (AID 155).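 Note: 0% = growth of vehicle-only cultures of the same strain.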 As to conditions: S. cerevisiae rad50 strain growth inhibition, hits give high values. Summed up: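 A DNA repair-deficient yeast mutant serves as the test organism; compound-induced growth inhibition is calculated against vehicle-treated cells.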
The nature of assay [2]: NCI Yeast Anticancer Drug Screen. Data for the mec2-1 strain (AID 157). As to conditions: S. cerevisiae mec2-1 strain, hits give high values. The procedure, abridged: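 Yeast mec2-1 mutant treated with compound. Readout: growth inhibition vs vehicle controls.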
A short description of assay [3]: NCI Yeast Anticancer Drug Screen. Data for the sgs1 mgt1 strain (AID 161).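 Note: 0% = growth of cultures given vehicle only.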 As to conditions: S. cerevisiae sgs1 mgt1 strain, hits give high values. The procedure, abridged:
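Genetically altered yeast, compound exposure, growth inhibition relative to vehicle.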

The nature of assay [4]: NCI Yeast Anticancer Drug Screen. Data for the cln2 rad14 strain (AID 165).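 Note: 0% = growth equal to vehicle treated cultures.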 As to conditions: S. cerevisiae cln2 rad14 strain, hits give high values. Summed up: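 cln2 rad14 yeast strain; compound exposure; growth inhibition read vs vehicle controls.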
Assay [5] in a line: NCI Yeast Anticancer Drug Screen. Data for the bub3 strain (AID 167). As to conditions: S. cerevisiae bub3 mutant strain, hits give high values. The procedure, abridged:
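Inhibition values come from growth of compound-treated mutant yeast normalised to vehicle-treated controls.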

Assay [6] is described as follows: NCI Yeast Anticancer Drug Screen. Data for the mlh1 rad18 strain (AID 175). As to conditions: S. cerevisiae mlh1 rad18 strain growth inhibition, hits give high values. The procedure, abridged:
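Yeast w/ defined DNA-repair lesions; compound exposure; growth vs vehicle controls → % inhibition.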

Setting [7] is: at 5.0 µM (retest, dose inferred, filed as 0.5).
[8] abbreviates: at 50.0 µM (retest, dose inferred, filed as 5.0).

Molecules are shown by their SMILES. This is part of a sample that, as a whole, favours compounds with a hit. Of some 79,000 tested, about 15% had one in any assay. Unmarked numbers belong to inactive results. Calls of active or inactive are those of the source. Cut-off read from the data, not from the text of the source: active = growth inhibition above about 70%; inactive = the rest.

For `CN(C)c1ccc(/C=C/C(=O)c2ccc([N+](=O)[O-])cc2)cc1`, the growth inhibition in assay [1] (setting [7]) is 38%; in assay [1] (setting [8]), 48%; in assay [1] (at 50.0 µM), -21.7%; in assay [2] (setting [7]) it was 45%; in assay [2] (setting [8]), 42%; in assay [2] (at 50.0 µM) it was -16%. The growth inhibition is -9% in assay [3] (setting [7]); 24% in assay [3] (setting [8]); -16.7% in assay [3] (at 50.0 µM); 24% in assay [4] (setting [7]); 41% in assay [4] (setting [8]); -4.5% in assay [4] (at 50.0 µM). Moreover, the growth inhibition in assay [5] (setting [7]) was 21%; in assay [5] (setting [8]), 23%; in assay [5] (at 50.0 µM) it was -13.4%; in assay [6] (setting [7]), 34%; in assay [6] (setting [8]), 45%; in assay [6] (at 50.0 µM), -47.2%.

As to `CC[N+]1(C)CCC(O)(c2ccc(Cl)c(Cl)c2)C(C(=O)c2ccc(Cl)c(Cl)c2)C1` (stereo not given), the growth inhibition was 15% in assay [1] (setting [7]); 99% (active) in assay [1] (setting [8]); 99.4% (active) in assay [1] (at 50.0 µM); 4% in assay [2] (setting [7]); 100% (active) in assay [2] (setting [8]); 99.6% (active) in assay [2] (at 50.0 µM). Also, the growth inhibition is 11% in assay [3] (setting [7]); 99% (active) in assay [3] (setting [8]); 99% (active) in assay [3] (at 50.0 µM); 6% in assay [4] (setting [7]); 99% (active) in assay [4] (setting [8]); 99.5% (active) in assay [4] (at 50.0 µM). In addition, the growth inhibition in assay [5] (setting [7]) was 13%; in assay [5] (setting [8]), 100% (active); in assay [5] (at 50.0 µM), 98.8% (active); in assay [6] (setting [7]) it was 7%; in assay [6] (setting [8]), 100% (active); in assay [6] (at 50.0 µM), 99.6% (active).

`COc1cccc2c1C(=O)c1c(O)c3c(c(O)c1C2=O)CC(O)(C(=O)CO)CC3OC1CC(N)C(O)C(C)O1.[Cl][Pt+2][Cl].[NH2-].[NH2-]` (stereo not given): the growth inhibition in assay [1] (setting [7]) was 12%; in assay [1] (setting [8]), 85% (active); in assay [1] (at 50.0 µM) it was 74.5% (active); in assay [2] (setting [7]), 9%; in assay [2] (setting [8]), 47%; in assay [2] (at 50.0 µM), 49.5%. Further, the growth inhibition in assay [3] (setting [7]) is 11%; in assay [3] (setting [8]) it was 83% (active); in assay [3] (at 50.0 µM), 78% (active); in assay [4] (setting [7]), 8%; in assay [4] (setting [8]), 87% (active); in assay [4] (at 50.0 µM), 43.5%. Moreover, the growth inhibition in assay [5] (setting [7]) is 0%; in assay [5] (setting [8]), 56%; in assay [5] (at 50.0 µM) it was 34.5%; in assay [6] (setting [7]), 29%; in assay [6] (setting [8]), 94% (active); in assay [6] (at 50.0 µM), 88.7% (active).

Turning to `Nc1ccc(-c2ccc(Cl)cc2)cc1`, the growth inhibition in assay [1] (setting [7]) was 0%; in assay [1] (setting [8]), 96% (active); in assay [1] (at 50.0 µM), 96.7% (active); in assay [2] (setting [7]), -2%; in assay [2] (setting [8]) it was 61%; in assay [2] (at 50.0 µM), 78.7% (active). Besides, the growth inhibition in assay [3] (setting [7]) is -1%; in assay [3] (setting [8]) it was 78% (active); in assay [3] (at 50.0 µM) it was 94.5% (active); in assay [4] (setting [7]) it was -6%; in assay [4] (setting [8]) it was 93% (active); in assay [4] (at 50.0 µM), 92.2% (active). For the same compound, the growth inhibition was 4% in assay [5] (setting [7]); 61% in assay [5] (setting [8]); 96.9% (active) in assay [5] (at 50.0 µM); -1% in assay [6] (setting [7]); 95% (active) in assay [6] (setting [8]); 93.3% (active) in assay [6] (at 50.0 µM).

Take `COC1=C(/C(=N/Nc2ccc([N+](=O)[O-])cc2[N+](=O)[O-])c2ccccc2)COC1=O`: the growth inhibition was -2% in assay [1] (setting [7]); -6% in assay [1] (setting [8]); 17.1% in assay [1] (at 50.0 µM); 0% in assay [2] (setting [7]); -4% in assay [2] (setting [8]); 9.25% in assay [2] (at 50.0 µM). For the same compound, the growth inhibition was -3% in assay [3] (setting [7]); -7% in assay [3] (setting [8]); -8.25% in assay [3] (at 50.0 µM); 4% in assay [4] (setting [7]); 15% in assay [4] (setting [8]); 4.15% in assay [4] (at 50.0 µM). The growth inhibition in assay [5] (setting [7]) is 3%; in assay [5] (setting [8]), -3%; in assay [5] (at 50.0 µM), 93.3% (active); in assay [6] (setting [7]) it was 3%; in assay [6] (setting [8]), -6%; in assay [6] (at 50.0 µM) it was 4.9%.

Turning to `ONC1=Nc2ccccc2OCc2cc(Br)c(Br)cc2COc2ccccc2N=C1NO`, the growth inhibition in assay [1] (setting [7]) was 22%; in assay [1] (setting [8]), 96% (active); in assay [1] (at 50.0 µM), 88% (active); in assay [2] (setting [7]), 19%; in assay [2] (setting [8]), 98% (active); in assay [2] (at 50.0 µM), 91.1% (active). For the same compound, the growth inhibition in assay [3] (setting [7]) was 18%; in assay [3] (setting [8]), 89% (active); in assay [3] (at 50.0 µM), 91.5% (active); in assay [4] (setting [7]), -1%; in assay [4] (setting [8]), 81% (active); in assay [4] (at 50.0 µM), 89.4% (active). For the same compound, the growth inhibition was 13% in assay [5] (setting [7]); 91% (active) in assay [5] (setting [8]); 90.9% (active) in assay [5] (at 50.0 µM); 31% in assay [6] (setting [7]); 97% (active) in assay [6] (setting [8]); 87.9% (active) in assay [6] (at 50.0 µM).

`O=C1/C(=C/c2ccccc2)CN(C(=O)CCN2CCCC2)C/C1=C\c1ccccc1`: the growth inhibition in assay [1] (setting [7]) is 5%; in assay [1] (setting [8]), 83% (active); in assay [1] (at 50.0 µM) it was 91.8% (active); in assay [2] (setting [7]), 10%; in assay [2] (setting [8]), 86% (active); in assay [2] (at 50.0 µM), 90.5% (active). Also, the growth inhibition was 99% (active) in assay [3] (setting [7]); 96% (active) in assay [3] (setting [8]); 91.3% (active) in assay [3] (at 50.0 µM); 99% (active) in assay [4] (setting [7]); 96% (active) in assay [4] (setting [8]); 89.7% (active) in assay [4] (at 50.0 µM). In addition, the growth inhibition was 99% (active) in assay [5] (setting [7]); 96% (active) in assay [5] (setting [8]); 92.2% (active) in assay [5] (at 50.0 µM); 2% in assay [6] (setting [7]); 89% (active) in assay [6] (setting [8]); 90.5% (active) in assay [6] (at 50.0 µM).

Consider `N=C(N)c1ccc(OCCCCOc2ccc(N)cc2Cl)cc1`, for which the growth inhibition in assay [1] (setting [7]) was -36%; in assay [1] (setting [8]), 89% (active); in assay [1] (at 50.0 µM), 54.5%; in assay [2] (setting [7]), -2%; in assay [2] (setting [8]) it was 79% (active); in assay [2] (at 50.0 µM), 7.85%. Besides, the growth inhibition was 3% in assay [3] (setting [7]); 98% (active) in assay [3] (setting [8]); 44.4% in assay [3] (at 50.0 µM); -2% in assay [4] (setting [7]); 38% in assay [4] (setting [8]); -16.9% in assay [4] (at 50.0 µM). Moreover, the growth inhibition in assay [5] (setting [7]) was 0%; in assay [5] (setting [8]), 97% (active); in assay [5] (at 50.0 µM), 0.65%; in assay [6] (setting [7]), 17%; in assay [6] (setting [8]), 98% (active); in assay [6] (at 50.0 µM), 58.6%.

As for `Clc1ccc([O][In]([O]c2ccc(Cl)cn2)[O]c2ccc(Cl)cn2)nc1`, the growth inhibition was 1% in assay [1] (setting [7]); 1% in assay [1] (setting [8]); 68.2% in assay [1] (at 50.0 µM); 8% in assay [2] (setting [7]); 8% in assay [2] (setting [8]); 72% (active) in assay [2] (at 50.0 µM). Moreover, the growth inhibition was -1% in assay [3] (setting [7]); -1% in assay [3] (setting [8]); 56% in assay [3] (at 50.0 µM); -4% in assay [4] (setting [7]); -4% in assay [4] (setting [8]); 38.9% in assay [4] (at 50.0 µM). Also, the growth inhibition in assay [5] (setting [7]) is -26%; in assay [5] (setting [8]), -26%; in assay [5] (at 50.0 µM) it was 48.2%; in assay [6] (setting [7]), -5%; in assay [6] (setting [8]), -5%; in assay [6] (at 50.0 µM), 53.8%.

On to `Cc1cc(C=Nc2ccccc2)c(O)c2ncccc12`, for which the growth inhibition was 19% in assay [1] (setting [7]); 96% (active) in assay [1] (setting [8]); 98.8% (active) in assay [1] (at 50.0 µM); 10% in assay [2] (setting [7]); 95% (active) in assay [2] (setting [8]); 99.3% (active) in assay [2] (at 50.0 µM). Besides, the growth inhibition is 15% in assay [3] (setting [7]); 98% (active) in assay [3] (setting [8]); 94.9% (active) in assay [3] (at 50.0 µM); 8% in assay [4] (setting [7]); 98% (active) in assay [4] (setting [8]); 83.7% (active) in assay [4] (at 50.0 µM). The growth inhibition was 0% in assay [5] (setting [7]); 98% (active) in assay [5] (setting [8]); 99.1% (active) in assay [5] (at 50.0 µM); 14% in assay [6] (setting [7]); 99% (active) in assay [6] (setting [8]); 99.2% (active) in assay [6] (at 50.0 µM).
